{"source": "PubChem BioAssay AID1259389", "about": "(Center for Chemical Genomics, University of Michigan, 2018)", "note": "Hit rate of the full screen: of about 100,000 compounds, about 620 (0.62%) were called active. The sample holds actives, similar compounds and a random draw of the others, so the mix is not that of the screen. A number with no mark means an inactive call. Rule for the calls: active = z-score of 3 or more in at least 2 runs; inactive = the rest.", "data": [{"assay": "TAR RNA-Tat peptide displacers, HIV-1, primary screen, biochemical, FRET, FAM/TAMRA-labeled Tat (AID 1259389)", "conditions": "HIV-1 TAR RNA, Tat peptide displacement FRET; stronger effect = higher value", "values": [{"smiles": "COc1ccccc1C1OC(c2cc(C3CC3)nc3ccccc23)=NN1C(C)=O", "note": "(stereo unspecified)", "z-score": 1.12}, {"smiles": "Cc1cc(C)cc(NC2c3ncccc3C(=O)N2c2ccccc2)c1", "note": "(stereo unspecified)", "z-score": -1.21}, {"smiles": "CCn1c(C(C)N2CCCCC2)nc2ccccc21", "note": "(stereo unspecified)", "z-score": 1}, {"smiles": "Cc1cc(NS(=O)(=O)c2ccc3[nH]c(=O)ccc3c2)ccc1Br", "z-score": "3.75 (active)"}, {"smiles": "CCCOC(=O)C1=C(C)Nc2nnnn2C1c1cc(Br)ccc1OC", "note": "(stereo unspecified)", "z-score": -6.75}, {"smiles": "CC(C)NC(=O)c1sc(=S)n2c1[nH]c(=O)c1ccc(C(=O)NCCN(C)C)cc12", "z-score": "7.52 (active)"}, {"smiles": "CC1CCCN(C(=O)Cn2c(=O)oc3cc(S(=O)(=O)N4CCCCC4C)ccc32)C1", "note": "(stereo unspecified)", "z-score": 1.86}, {"smiles": "CN1C(=O)C[C@H](C(=O)O)C1c1cccnc1", "note": "(stereo partly specified)", "z-score": 1.8}, {"smiles": "Cc1[nH]c2ccccc2c1C(=O)CN1CCN(C)CC1", "z-score": 1.46}, {"smiles": "Cc1ccc2cc(-c3noc(CC(C)C)n3)c(=O)[nH]c2c1", "z-score": -1.58}, {"smiles": "O=C(NCc1ccc2c(c1)OCO2)C(=O)c1c[nH]c2ccccc12", "z-score": -0.39}, {"smiles": "CCc1ccc(N2CCn3c2nc2c3c(=O)n(CC(=O)O)c(=O)n2C)cc1", "z-score": 3.43}, {"smiles": "CC1CCN(S(=O)(=O)c2ccc3nc(Nc4cc(F)ccc4F)ccc3c2)CC1", "z-score": 1}, {"smiles": "Cc1cc(NCc2cccs2)n2nc(Cc3cccc(F)c3)nc2n1", "z-score": 1.34}, {"smiles": "O=S(=O)(c1ccc(Cl)cc1)c1nnn2c1nc(NC1CCCC1)c1sccc12", "z-score": "7.09 (active)"}, {"smiles": "Cc1ccc(S(=O)(=O)Nc2cccc(-c3cn4ccccc4n3)c2)cc1C", "z-score": 0.58}, {"smiles": "Oc1ccc2ncccc2c1C(Nc1ccccn1)c1cccc(Br)c1", "note": "(stereo unspecified)", "z-score": 10.7}, {"smiles": "Cc1cccc(NC(=O)c2cc3c(s2)-c2ccccc2S(=O)(=O)C3)n1", "z-score": 1.46}, {"smiles": "COc1ncnc2sc(C(=O)O)c(C)c12", "z-score": 1.15}, {"smiles": "CCC1Sc2ccc(S(=O)(=O)CCC(=O)NCCc3sccc3C)cc2NC1=O", "note": "(stereo unspecified)", "z-score": -0.87}, {"smiles": "CC(CNc1c(-c2ccc(Cl)cc2)c(=O)c1=O)c1ccccc1", "note": "(stereo unspecified)", "z-score": -0.61}, {"smiles": "CCOC(=O)N1CCN(c2cc(NCCO)c3c4c(onc24)-c2ccccc2C3=O)CC1", "z-score": 2.61}, {"smiles": "CCCC1CNc2cc(C)ccc2O1", "note": "(stereo unspecified)", "z-score": 2.06}, {"smiles": "CCSc1ncc(CO)n1Cc1ccc(F)cc1", "z-score": 0.78}, {"smiles": "CCCS(=O)(=O)Nc1cccc(-c2ccc(S(=O)(=O)CC)nn2)c1", "z-score": -0.4}, {"smiles": "CN1CCN(c2cc(NCCCC(=O)O)c3c4c(onc24)-c2ccccc2C3=O)CC1", "z-score": 1.94}, {"smiles": "Cc1ccn2c(=O)c(C(=O)NCCCOC(C)C)c(O)nc2c1", "z-score": 0.76}, {"smiles": "CCc1ccc(S(=O)(=O)Nc2cccc(-c3ccc(S(C)(=O)=O)nn3)c2)s1", "z-score": -0.88}, {"smiles": "COc1ccc(-c2nnc(-c3ccccc3)o2)cc1S(=O)(=O)N1CCc2ccccc2C1", "z-score": 0.08}, {"smiles": "CCC(CC)C(=O)Nc1ccc(OCc2cc(=O)n3cccc(C)c3n2)cc1", "z-score": 2.07}, {"smiles": "CCC1CN(C(=O)Nc2ccccc2)c2ccccc2O1", "note": "(stereo unspecified)", "z-score": 1.11}, {"smiles": "COc1cccc(C2Nc3cccc4cccc(c34)N2)c1", "z-score": "21.3 (active)"}, {"smiles": "Cc1ccc(-c2nnc3sc(-c4ccccn4)nn23)cc1", "z-score": 1.2}, {"smiles": "CC(=O)N1N=C(c2cc(C3CC3)nc3ccccc23)OC1c1ccc([N+](=O)[O-])s1", "note": "(stereo unspecified)", "z-score": 2.1}, {"smiles": "CCCCn1c(C)c(C)c2c1ncn1nc(Cc3ccc(OC)cc3)nc21", "z-score": 0.12}, {"smiles": "CC(C)OCCCNc1c(-c2ccc(C(C)C)cc2)c(=O)c1=O", "z-score": "10.9 (active)"}, {"smiles": "COc1cc(C2CC(=O)N3CN(c4ccc(Br)cc4)CSC3=C2C#N)ccc1O", "note": "(stereo unspecified)", "z-score": "24.7 (active)"}, {"smiles": "COC(=O)c1ccc(N2CSC3=C(C#N)C(c4ccc(Cl)cc4)CC(=O)N3C2)cc1", "note": "(stereo unspecified)", "z-score": -0.23}, {"smiles": "O=c1c(NC2CCCC2)c(-c2ccc3c(c2)CCCC3)c1=O", "z-score": -0.58}, {"smiles": "CCC(C)N(CCNC(=O)Nc1cn(C)c(=O)c2ccccc12)Cc1ccco1", "note": "(stereo unspecified)", "z-score": 1.06}, {"smiles": "COc1ccc(-c2cc(=O)c3c(O)cc(O[C@@H]4O[C@H](CO[C@@H]5O[C@@H](C)[C@H](O)[C@@H](O)[C@H]5O)[C@@H](O)[C@H](O)[C@H]4O)cc3o2)cc1O", "z-score": 4.29}, {"smiles": "Oc1ccc(-c2csc(Nc3cccnc3)n2)cc1", "z-score": -0.3}, {"smiles": "Cc1ccc(C)c(N2CCN(c3ncnc4sc(C(=O)O)c(C)c34)CC2)c1", "z-score": "4.41 (active)"}, {"smiles": "C=CCOC(=O)C1=C(C)NC2=C(C(=O)CC(C)(C)C2)C1c1cc2c(cc1Cl)OCO2", "note": "(stereo unspecified)", "z-score": 0.26}, {"smiles": "CCOc1ccc2nc(Nc3nc(C)c(CC)c(=O)[nH]3)nc(C)c2c1", "z-score": 2.61}, {"smiles": "O=c1[nH]c(SCc2ccccc2)nnc1-c1ccccc1", "z-score": -0.2}, {"smiles": "COc1cccc(Nc2c(O)c(=O)c2=O)c1", "z-score": -0.8}, {"smiles": "COCCCN1C(=O)c2cc3sccc3n2CC1(C)C(=O)NC1CCCC(C)C1C", "note": "(stereo unspecified)", "z-score": 2.51}, {"smiles": "O=C(Nc1nc2nc(-c3ccccc3)cc(=O)n2[nH]1)C1CCCCC1", "z-score": 0.88}, {"smiles": "CCOc1ccc2nc(Nc3ncc4c(n3)CC(c3ccco3)CC4=O)nc(C)c2c1", "note": "(stereo unspecified)", "z-score": "13.8 (active)"}, {"smiles": "CCc1ccc(C2CC(=O)Nc3c2c(C)nn3-c2nc3ccccc3[nH]2)s1", "note": "(stereo unspecified)", "z-score": 1.63}, {"smiles": "O=C(NC1CCCCC1)c1ccc(CNc2c(N3CCCC3)c(=O)c2=O)cc1", "z-score": 2.73}, {"smiles": "COc1cccc(-c2n[nH]c3c2C(c2cccs2)NC3=O)c1", "note": "(stereo unspecified)", "z-score": 0.03}, {"smiles": "COc1ccc(-c2nc3sccn3c2Nc2ccc(Cl)cc2)cc1", "z-score": 0.26}, {"smiles": "O=C(CSc1ncc(S(=O)(=O)c2ccccc2)c(=O)[nH]1)Nc1cccc(F)c1", "z-score": -1.01}, {"smiles": "Brc1ccccc1C1Nc2cccc3cccc(c23)N1", "z-score": "5.65 (active)"}, {"smiles": "CC1CCCC(NC(=O)C(C)n2ncn3cccc3c2=O)C1C", "note": "(stereo unspecified)", "z-score": "11 (active)"}, {"smiles": "O=C(CSc1nnc(-c2ccco2)c(-c2ccco2)n1)Nc1ccc(Br)cc1", "z-score": "24.6 (active)"}, {"smiles": "Cc1cccc(-n2nc(C)c3c(C)cc(=O)oc32)c1", "z-score": -1.35}, {"smiles": "Cc1ccc(Nc2ncnc3c2cnn3C)c(C)c1", "z-score": 0.03}, {"smiles": "CCC(C)NC(=O)Cn1c(=O)n(CC2CCC(C(=O)N3CCCC3)CC2)c(=O)c2sccc21", "note": "(stereo unspecified)", "z-score": 0.29}, {"smiles": "CCSc1nc2c(c(=O)[nH]1)C(c1ccc(OC)c(Br)c1)CC(=O)N2", "note": "(stereo unspecified)", "z-score": 1.43}, {"smiles": "CN1C(C(=O)N2CCCc3ccccc32)=CC(c2ccc3c(c2)OCO3)=NS1(=O)=O", "z-score": 2.14}, {"smiles": "Cc1noc2ncnc(N3CCCC(C(=O)Nc4ccccn4)C3)c12", "note": "(stereo unspecified)", "z-score": 0.85}, {"smiles": "O=C1COc2cc(S(=O)(=O)CCC(=O)N3CCCC3)c(Cl)cc2N1", "z-score": 0.78}, {"smiles": "CCCc1cc(=O)[nH]c(Nc2cccc(Br)c2)n1", "z-score": 0.79}, {"smiles": "O=S(=O)(c1ccc(Cl)cc1)N(Cc1nc(-c2ccccc2)no1)C1CCCCC1", "z-score": -0.39}, {"smiles": "CCOC(=O)c1sc(=S)n2c1[nH]c(=O)c1ccc(C(=O)OC)cc12", "z-score": 3.58}, {"smiles": "Cc1ccc2occ(C3Nc4cc(C)c(C)cc4NC4=C3C(=O)CC(C)(C)C4)c(=O)c2c1", "note": "(stereo unspecified)", "z-score": 0.26}, {"smiles": "O=C(O)C1Nc2ccc(Cl)cc2C2C=CCC12", "note": "(stereo unspecified)", "z-score": "42 (active)"}, {"smiles": "CC(C)OC(=O)c1ccc(N2CC(O)=C(c3nc4ccccc4n3C)C2=N)cc1", "z-score": -0.32}, {"smiles": "CCOc1ccc(-c2nc3c(s2)CN(S(=O)(=O)c2cccc4nsnc24)CC3)cc1", "z-score": 0.4}, {"smiles": "c1ccc(CSc2nnc(-c3ccco3)c(-c3ccco3)n2)cc1", "z-score": "8.76 (active)"}, {"smiles": "COC(=O)c1ccc([C@@H]2Nc3ccc(F)cc3[C@@H]3C=CC[C@@H]32)cc1", "z-score": 1.86}, {"smiles": "CC1CCN(S(=O)(=O)c2ccc3[nH]c(=O)ccc3c2)CC1", "z-score": -0.99}, {"smiles": "c1ccc(-c2nnc3sc(-c4ccc5c(c4)OCCO5)nn23)cc1", "z-score": -0.37}, {"smiles": "C=CCNC(=O)c1sc(=S)n2c1[nH]c(=O)c1ccc(C(=O)OC)cc12", "z-score": -0.19}, {"smiles": "CSc1cccc(N2CC(c3nc4ccccc4n3CCN3CCOCC3)CC2=O)c1", "note": "(stereo unspecified)", "z-score": 1.11}, {"smiles": "CC(=O)N1N=C(c2cc(C3CC3)nc3ccccc23)OC1c1ccc(F)cc1", "note": "(stereo unspecified)", "z-score": "21.6 (active)"}, {"smiles": "CCCCc1nn2c(=O)cc(CSc3n[nH]c(CC(C)C)n3)nc2s1", "z-score": -1.13}, {"smiles": "Cc1c2c(c(O)c3c(O)cccc13)C(=O)OC2[C@@H]1C(N(C)C)C(O)=C(C(N)=O)C(=O)[C@H]1O", "note": "(stereo partly specified)", "z-score": "31 (active)"}, {"smiles": "CC1CCC(NC(=O)C2(C)Cn3c(cc4occc43)C(=O)N2CCN(C)C2CCCCC2)CC1", "note": "(stereo unspecified)", "z-score": 0.99}, {"smiles": "NC(=O)Cn1c(=O)n(Cc2ccc(Cl)cc2)c(=O)c2cccnc21", "z-score": -0.39}, {"smiles": "CCCNS(=O)(=O)c1ccc2c(c1)oc(=O)n2CC(=O)OCC", "z-score": -3.16}, {"smiles": "CN(C)c1ccc(NC(=O)CSc2nc(-c3ccco3)cc(C(F)(F)F)n2)cc1", "z-score": 0.28}, {"smiles": "O=C(CSc1nnc(-c2cccnc2)n1-c1ccccc1)c1ccc(F)cc1", "z-score": 1.26}, {"smiles": "COc1cccc(C2Nc3cccc4cccc(c34)N2)c1OC", "z-score": 3.46}, {"smiles": "O=C(CSc1nnc2scc(-c3ccccc3)n12)N1CCOCC1", "z-score": 0.4}, {"smiles": "CN1CCN(C(=O)Cn2ncn3cccc3c2=O)CC1", "z-score": 1.42}, {"smiles": "NC(=O)Cn1c(=O)n(CCCCC(=O)NCc2ccco2)c(=O)c2ccccc21", "z-score": -0.85}, {"smiles": "O=C(CSc1nnc2c3ccccc3nc(-c3ccccc3)n12)Nc1ccccc1", "z-score": 0.64}, {"smiles": "C#CCSc1nc2c(c(=O)[nH]1)C(c1ccc(O)c(O)c1)CC(=O)N2", "note": "(stereo unspecified)", "z-score": "26.9 (active)"}, {"smiles": "CC1CCCCC1NC(=O)C1(C)Cn2c(cc3sccc32)C(=O)N1Cc1ccco1", "note": "(stereo unspecified)", "z-score": 2.7}, {"smiles": "CCCN1C(=O)c2cc3sccc3n2CC1(C)C(=O)NC1CCC(C)CC1", "note": "(stereo unspecified)", "z-score": 1.88}, {"smiles": "Cc1nc(-c2ccc(C)c(S(=O)(=O)Nc3ccc(Cl)cc3F)c2)cs1", "z-score": 1.67}, {"smiles": "Cc1ccc(Nc2nc(NCc3ccco3)nc3c2cnn3C)c(C)c1", "z-score": "3.66 (active)"}]}]}
